Experimental data published in PubChem BioAssay (NCATS).
Records with an inconclusive call do not appear. Entries that show only a call come without a potency. Calls of active or inactive are those of the source. Calls follow the shape of the dose curve; as a rule, active = well fitted curve in the direction sought with a large enough effect; inconclusive = small, poorly fitted or top-dose-only effect, or another doubt; inactive = no such curve, though single readings can be large; an effect the other way counts as inactive or inconclusive.

Assays:
[1] = biological target: Aldehyde dehydrogenase, mitochondrial (Homo sapiens) (UniProt P05091); experiment: qHTS for Inhibitors of the Aldehyde Dehydrogenase Family (ALDH2) Primary screen (AID 2061308); conditions: ALDH2 enzyme inhibition qHTS, 1536-well; series mostly up to 56 µM; also: nearly all actives have a fitted effect of over 55% in size
[2] = biological target: Retinaldehyde dehydrogenase 3 (Homo sapiens) (UniProt P47895); experiment: qHTS for Inhibitors of the Aldehyde Dehydrogenase Family (ALDH1A3) Primary screen (AID 2061315); conditions: ALDH inhibition qHTS; series mostly up to 56 µM

Row | SMILES | Potency [1] | Potency [2]
1 | Cc1ccc(NS(=O)(=O)c2cccc(F)c2)cc1C | inactive | inactive
2 | Cc1ccc(-c2nccc(=O)n2C(C)C(=O)NCCc2ccccc2)cc1 (centres undefined) | inactive | inactive
3 | Cc1ccc(C(=O)[C@H]2CC[C@@H](C(=O)Nc3ccc(S(=O)(=O)Nc4nccs4)cc3)C2)cc1C | inactive | inactive
4 | CC(NCc1ccc2c(c1)nc(NC(=O)c1ccc(-c3cn[nH]c3)s1)n2CC(C)(C)O)C(C)(C)C (centres undefined) | inactive | inactive
5 | O=C(/C=C/c1ccc(C(F)(F)F)cc1)Nc1cccc([S+](=O)([O-])Nc2ccccc2F)c1 | inactive | inactive
6 | O=C(Nc1ccc(-c2ccccc2)nc1)c1cccs1 | inactive | inactive
7 | CCOC(=O)c1ccc(O)c2ncc(NCC3CCCN(CCc4ccccc4)C3)cc12 (centres undefined) | inactive | inactive
8 | Cc1ccc(S(=O)(=O)Nc2ccccc2C(=O)Nc2ccc(-c3ccccc3)nn2)cc1 | inactive | inactive
9 | O=[N+]([O-])c1ccc([S+](=O)([O-])N2CCN([S+](=O)([O-])c3ccc4c(c3)OCCO4)CC2)c([N+](=O)[O-])c1 | inactive | inactive
10 | CCC(Nc1ncnc2ccc(-c3c(C)noc3C)cc12)c1ccccc1 (centres undefined) | inactive | inactive
11 | Cc1ccc(OCCn2c(CCNC(=O)c3ccc(F)cc3F)nc3ccccc32)cc1 | inactive | inactive
12 | CC(=O)c1ccc(N2CCN(S(=O)(=O)c3ccc4c(c3)C(=O)OC4)CC2)cc1 | inactive | inactive
13 | CC(=O)Nc1sc2c(c1-c1cccnc1)CCNC2 | inactive | inactive
14 | CCNC(=O)c1ccc(-c2ccc3ncnc(NCc4nc(C)cs4)c3c2)o1 | inactive | inactive
15 | CCCn1c(-c2ccc(F)cc2)nc2c(N3CCC(N(C)C)C3)nc(C)nc21 (centres undefined) | inactive | inactive
16 | NC(=O)c1cccc(C[C@H](C(=O)O)N2C(=O)c3ccc(C(=O)O)cc3C2=O)c1 | inactive | inactive
17 | CS(=O)(=O)c1ccc(C(=O)OCC(=O)N2CCN(CCC3CCCCC3)CC2)cc1[N+](=O)[O-] | inactive | inactive
18 | Cn1nnnc1Sc1ncnc2scc(-c3ccccc3S(C)(=O)=O)c12 | inactive | inactive
19 | Cc1ccc(S(=O)(=O)Nc2ccc(C(=O)Nc3nc(-c4ccccc4)cs3)cc2Cl)cc1 | inactive | inactive

Row | SMILES | Potency [1] | Potency [2]
20 | COc1ccc(-c2nnc3n2N=C(c2ccc(OC)c(OC)c2)CS3)cc1 | inactive | inactive
21 | O=S(=O)(c1cccc(Br)c1)N1CCN(S(=O)(=O)c2ccc3c(c2)OCCO3)CC1 | inactive | inactive
22 | COc1cccc(-c2csc3ncnc(Sc4nnnn4C)c23)c1 | inactive | inactive
23 | O=C(O)c1cccc(S(=O)(=O)N2CCN(S(=O)(=O)c3ccc4c(c3)OCCO4)CC2)c1 | inactive | inactive
24 | COC(=O)c1nc(Nc2cc(F)cc(F)c2)nc(NC2CCCC2)n1 | inactive | inactive
25 | COc1ccc(-n2cnc3c(c2=N)C(c2cccc(OC)c2)c2c(ccc4ccccc24)O3)cc1 (centres undefined) | inactive | inactive
26 | O=C1Cc2cc(S(=O)(=O)N3CCN(c4cccc(C(F)(F)F)c4)CC3)ccc2N1 | inactive | inactive
27 | C/C=C/C=C/C=C/C(=O)O[C@@H]1C=C(CO)[C@](O)(CO)[C@@]2(C)CCCC(C)(C)[C@H]12 | inactive | inactive
28 | COc1ccc(C2=Nn3c(nnc3-c3ccc(OC)c(OC)c3)SC2)cc1OC | inactive | inactive
29 | CC[C@@H]1C(=O)O[C@]23C=C[C@@H]4C(C(=O)OC)=CO[C@H](O[C@@H]12)[C@@H]43 | inactive | inactive
30 | Cc1ccccc1-c1csc2ncnc(Sc3nnnn3C)c12 | inactive | inactive
31 | COc1ccc2c(c1)Oc1nc(-c3ccc(C)cc3)nc(SCC(=O)Nc3cccc(C(=O)O)c3)c1C2 | inactive | inactive
32 | COc1ccnc(NC(=S)N2CCN(c3ncc(C(F)(F)F)cc3Cl)CC2)c1 | inactive | inactive
33 | Cc1ccc(NS(=O)(=O)c2cccc(C(=O)O)c2)cc1C | inactive | inactive
34 | Cc1ccc(OCCn2c(CCNC(=O)c3cccc4ccccc34)nc3ccccc32)cc1 | inactive | inactive
35 | O=C(Cn1nc(C2CCCCC2)ccc1=O)NCCc1ccccc1 | inactive | inactive
36 | Cc1cccc(C)c1-n1c(SCC(=O)Nc2ccc(C(=O)O)cc2)nnc1-c1ccc([S+](=O)([O-])N2CCCC2)cc1 | inactive | inactive
37 | Cc1cc(-c2ccccc2)n2ncc(C(=O)Nc3ccccc3Sc3ccccc3)c2n1 | inactive | inactive
